Records with an inconclusive call do not appear. Entries that show only a call come without a potency. Calls of active or inactive are those of the source. Calls come from the whole dose curve; as a rule, active = well fitted inhibition curve with a large enough effect; inconclusive = small, poorly fitted or top-dose-only effect; inactive = flat fitted curve, though single readings scatter.
Potency is the fitted concentration of half-maximal effect.

This assay is described as follows: Primary qHTS for inhibitors of nuclear receptor binding SET domain protein 2 (NSD2) in an isogenic RCH-ACV NSD2 p.E1099K mutant (9B) (AID 1645876). Note: nearly all actives have a fitted effect of over 70% in size. The conditions noted are these: RCH-ACV (leukaemia line) NSD2 E1099K (9B) viability, CellTiter-Glo, 72 h; series mostly up to 44.9 µM.
Take `Oc1ccc(/C=C/c2cc(O)cc(O)c2)cc1`: the Potency was 9.34 µM (active).
As for `CN(C)CCCSc1ccccc1NC(=O)/C=C/c1ccccc1`, the Potency entry is “inactive”.
As for `NC[C@H]1O[C@H](O[C@H]2[C@H](O)[C@@H](O[C@H]3O[C@H](CO)[C@@H](O)[C@H](N)[C@H]3O)[C@H](N)C[C@@H]2N)[C@H](N)C[C@@H]1O`, the Potency result is “inactive”.
For the compound `CNC(=O)[C@H](Cc1c[nH]c2ccccc12)NC(=O)[C@@H](CC(=O)NO)CC(C)C`, the Potency entry is “inactive”.
With `CC(=O)Oc1cccc2c1C(=O)c1c(OC(C)=O)cc(C(=O)O)cc1C2=O`, the Potency result is “inactive”.
The value for `CCCCC[C@H](O)/C=C/[C@H]1[C@H](O)CC(=O)[C@@H]1CCCCCCC(=O)O` was 0.0661 µM (active); that for `O=C(O)CCC(=O)c1ccc(-c2ccccc2)cc1` was “inactive”; that for `O=C(O)Cc1cc(I)c(Oc2ccc(O)c(I)c2)c(I)c1` was 20.5 µM (active).

For the origin of these results see PubChem BioAssay (NCATS).
